According to PubChem BioAssay (NCATS):
A number with no mark means an inactive call. Inconclusive results are not listed. Entries that show only a call come without a potency. Active and inactive are the calls of the source. Calls follow the shape of the dose curve; as a rule, active = well fitted curve in the direction sought with a large enough effect; inconclusive = small, poorly fitted or top-dose-only effect, or another doubt; inactive = no such curve, though single readings can be large; an effect the other way counts as inactive or inconclusive.

Columns and labels:
[1] = system: Nanoluciferase (engineered Oplophorus gracilirostris luciferase); test: Primary Nanoluciferase (NLuc) qHTS assay for identification of artifact compounds. (AID 1845222); also: series mostly up to about 54 µM
Outline: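 Luminescence read-out of secreted NLuc in S16 cell conditioned medium (1:55); compounds tested with 15 min RT preincubation, then Nano-Glo substrate 1:100, 5 min. % inhibition vs no-enzyme and DMSO controls, 4-parameter Hill fit.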

[2] = Primary redox qHTS assay for identification of artifact compounds. (AID 1845223)
Outline: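 Amplex Red (25 uM) and HRP (250 mU/mL) in HBSS, with compounds for 15 min, then 250 uM DTT for 30 min, room temperature, dark. Fluorescence 525/598 nm read; normalized to DMSO and 10 uM DA3003; Hill fit.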

Row | Structure (SMILES) | Potency [1] | Potency [2] | activity, negative = inhibition [1] | redox activity (% of DA3003) [2]
1 | C[C@@H]1O[C@@H](O[C@H]2[C@@H]3C=CO[C@@H](O[C@@H]4O[C@H](CO)[C@@H](O)[C@H](O)[C@H]4O)[C@@H]3[C@@]3(CO)O[C@@H]23)[C@H](O)[C@H](OC(=O)/C=C/c2ccc(O)c(O)c2)[C@H]1O | inactive | inactive |  | 
2 | CC(O)/C=C/C1(O)C(C)C(O)C(O[C@@H]2O[C@H](CO)[C@@H](O)[C@H](O)[C@H]2O)CC1(C)C (stereo partly drawn) | inactive | inactive |  | 
3 | COc1cc(C2Oc3c(OC)cc(CCCO)cc3C2CO)ccc1O (stereo not drawn) | inactive | inactive |  | 
4 | COc1cc2c(c(O)c1OC/C=C(\C)CC/C=C(/C)CCC=C(C)C)CN(C(CCC(=O)O)C(=O)O)C2=O (stereo not drawn) | inactive | inactive |  | 
5 | CC1(C)CC[C@]2(C(=O)O)CC[C@]3(C)C(=CCC4[C@@]5(C)CC[C@H](O[C@H]6O[C@H](C(=O)O)[C@@H](O)[C@H](O[C@@H]7O[C@H](CO)[C@H](O)[C@H](O)[C@H]7O)[C@H]6O)C(C)(C)C5CC[C@]43C)[C@@H]2C1 (stereo partly drawn) |  |  | 2.24% [at 11.6 µM] | 8.43% [at 11.5 µM]
6 | CC(=O)OC[C@@]12C(=O)C[C@@H](C)[C@]3(C[C@@H](c4ccoc4)OC3=O)[C@H]1CC[C@H](OC(C)=O)[C@]21CO1 | inactive | inactive |  | 
7 | CC(NC(=O)[C@H](Cc1ccccc1)NC(=O)OCc1ccccc1)C(=O)CF (stereo partly drawn) | inactive | inactive |  | 
8 | CC1CCC2C(C)(C)C(O)C(O)CC2(C)C12Cc1c(O)cc(CO)c(C=O)c1O2 (stereo not drawn) | inactive | inactive |  | 
9 | Cc1ccccc1N1CCN(S(=O)(=O)C[C@]23CC[C@H](C[C@@H]2NC(=O)[C@@H](N)CCS(C)(=O)=O)C3(C)C)CC1 | inactive | inactive |  | 
